Measured values reported in the supplement of paper PMC10849652.
Of roughly 8,800 targets only a part is listed; those with a hit were picked by preference. About 0.5% of all pairs of compound and target were hits. Unmarked numbers belong to inactive results.

How the values were obtained:
Experiment in all cases: log2 fold change, soluble protein after heating vs DMSO (PISA); higher = thermal stabilisation; K562 lysate, 10 uM; active = over 0.2 and 3.5 SD of the protein, either way, in both replicates (recomputed)
erlotinib = compound: C#Cc1cccc(Nc2ncnc3cc(OCCOC)c(OCCOC)cc23)c1 [erlotinib]
Outline: (§1)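 Pellets of K562 cells were dounce-homogenised in PBS pH 7.4 with 1 mM MgCl2, and the crude extract was held at 1 mg/mL protein for a 30 min treatment with 10 μM compound. Aliquots were heated for 3 min over 48°C-58°C and pooled before NP-40 was added to 0.5% at 4°C. The supernatant from 21,000xg for 90 min was quantified by TMTpro 16plex LC-MS/MS with channel sums equalised. Values are reported from duplicates as log-two fold change in thermal stability relative to solvent controls.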

[1] = compound: C1=CC(=CC=C1C2=NC3=C(N2)C=C(C=C3)C(=O)N)OC4=CC=C(C=C4)Cl
Outline: as §1

[2] = compound: C1=CC2=NC=CN=C2C=C1/C=C/3\C(=O)NC(=O)S3
Outline: as §1

[3] = compound: C1=CC=C(C=C1)C2=NC(=C(N2)C3=CC=NC=C3)C4=CC(=C(C=C4)Cl)O
Outline: as §1

[4] = compound: C1CCN(C1)C(=O)NC2=CC=CC(=C2)NC3=NC=C(C(=N3)NCCC4=CN=CN4)Br
Outline: as §1

[5] = compound: C1CN(CCC1(CC2=CC=C(C=C2)Cl)N)C3=NC=NC4=C3C=CN4
Outline: as §1

IRAK-1-4 Inhibitor I = compound: C1COCCN1CCN2C3=CC=CC=C3N=C2NC(=O)C4=CC(=CC=C4)[N+](=O)[O-] [IRAK-1-4 Inhibitor I]
Outline: as §1

ibrutinib = compound: C=CC(=O)N1CCC[C@@H](n2nc(-c3ccc(Oc4ccccc4)cc3)c3c(N)ncnc32)C1 [ibrutinib]
Outline: as §1

[6] = compound: CC(=O)c1cnc2ccc(-c3cc(Cl)c(O)c(Cl)c3)nc2c1N[C@H]1CC[C@H](CN(C)C)CC1
Outline: as §1

ralimetinib = compound: CC(C)(C)Cn1c(N)nc2ccc(-c3[nH]c(C(C)(C)C)nc3-c3ccc(F)cc3)nc21 [ralimetinib]
Outline: as §1

[7] = compound: CC(C)(O)CC(=O)NCCn1ccc2ncnc(Nc3ccc(Oc4cccc(C(F)(F)F)c4)c(Cl)c3)c21
Outline: as §1

[8] = compound: CC(C)C1=C2N=C(C=C(N2N=C1)NCC3=CC=CC=C3)NCCCCCCN
Outline: as §1

[9] = compound: CC1=C(C(CC(=O)N1)C2=CC=C(C=C2)C(F)(F)F)C(=O)NC3=C(C=C4C(=C3)C=NN4)F
Outline: as §1

[10] = compound: CC1=C(C2=C(C=C1)C(=O)C3=CC=CC=C3N2CCCN)C
Outline: as §1

[11] = compound: CC1=C(C=C(C=C1)NC(=O)C2=CC(=CC=C2)C(C)(C)C#N)NC3=CC4=C(C=C3)N=CN(C4=O)C
Outline: as §1

[12] = compound: CC1=C(C=C(C=C1)NC(=O)C2=CC(=CC=C2)N(C)C)NC(=O)C3=CC=C(C=C3)O
Outline: as §1

[13] = compound: CC1=CC=C(C=C1)SC2=C3C=C(SC3=CN=C2)C(=O)N
Outline: as §1

[14] = compound: C/C(=N\NC(=O)C1=CC(=CC=C1)S(=O)(=O)N2CCOCC2)/C3=C(C=CC(=C3)Cl)O
Outline: as §1

[15] = compound: C1=CC2=C(C=CC(=C2)/C=C\3/C(=O)NC(=NCC4=CC=CS4)S3)N=C1
Outline: as §1

[16] = compound: C1=CC=C2C(=C1)C3=NNC4=CC=CC(=C43)C2=O
Outline: as §1

Sequence of UniProt P28328 (P28328 whole entry, looked up): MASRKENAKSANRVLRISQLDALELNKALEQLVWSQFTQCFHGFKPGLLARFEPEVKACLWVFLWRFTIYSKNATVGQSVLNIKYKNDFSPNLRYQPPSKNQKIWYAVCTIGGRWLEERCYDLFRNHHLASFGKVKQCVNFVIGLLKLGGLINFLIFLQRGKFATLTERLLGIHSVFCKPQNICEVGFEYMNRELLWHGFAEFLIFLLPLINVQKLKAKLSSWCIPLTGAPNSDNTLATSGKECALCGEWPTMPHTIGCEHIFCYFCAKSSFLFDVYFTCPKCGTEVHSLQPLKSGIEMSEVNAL
Sequence of UniProt O60927 (O60927 whole entry, looked up): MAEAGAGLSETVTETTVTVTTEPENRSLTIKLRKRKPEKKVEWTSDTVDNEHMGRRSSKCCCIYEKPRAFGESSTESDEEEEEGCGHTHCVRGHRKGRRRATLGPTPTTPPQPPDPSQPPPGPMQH
Sequence of UniProt P45877 (P45877 whole entry, looked up): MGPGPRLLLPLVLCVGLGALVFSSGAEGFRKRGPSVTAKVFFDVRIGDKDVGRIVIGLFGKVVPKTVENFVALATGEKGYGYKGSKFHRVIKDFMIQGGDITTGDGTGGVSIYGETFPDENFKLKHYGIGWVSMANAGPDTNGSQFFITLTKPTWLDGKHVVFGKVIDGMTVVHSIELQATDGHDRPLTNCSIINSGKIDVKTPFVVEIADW
Sequence of UniProt Q9BSG0 (Q9BSG0 whole entry, looked up): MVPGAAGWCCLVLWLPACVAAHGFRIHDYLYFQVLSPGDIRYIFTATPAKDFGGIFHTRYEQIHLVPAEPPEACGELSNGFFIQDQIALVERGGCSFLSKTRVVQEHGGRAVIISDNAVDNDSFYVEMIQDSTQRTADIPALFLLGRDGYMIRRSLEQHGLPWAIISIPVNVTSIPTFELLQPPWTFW
Sequence of UniProt A8CG34 (A8CG34 whole entry, looked up): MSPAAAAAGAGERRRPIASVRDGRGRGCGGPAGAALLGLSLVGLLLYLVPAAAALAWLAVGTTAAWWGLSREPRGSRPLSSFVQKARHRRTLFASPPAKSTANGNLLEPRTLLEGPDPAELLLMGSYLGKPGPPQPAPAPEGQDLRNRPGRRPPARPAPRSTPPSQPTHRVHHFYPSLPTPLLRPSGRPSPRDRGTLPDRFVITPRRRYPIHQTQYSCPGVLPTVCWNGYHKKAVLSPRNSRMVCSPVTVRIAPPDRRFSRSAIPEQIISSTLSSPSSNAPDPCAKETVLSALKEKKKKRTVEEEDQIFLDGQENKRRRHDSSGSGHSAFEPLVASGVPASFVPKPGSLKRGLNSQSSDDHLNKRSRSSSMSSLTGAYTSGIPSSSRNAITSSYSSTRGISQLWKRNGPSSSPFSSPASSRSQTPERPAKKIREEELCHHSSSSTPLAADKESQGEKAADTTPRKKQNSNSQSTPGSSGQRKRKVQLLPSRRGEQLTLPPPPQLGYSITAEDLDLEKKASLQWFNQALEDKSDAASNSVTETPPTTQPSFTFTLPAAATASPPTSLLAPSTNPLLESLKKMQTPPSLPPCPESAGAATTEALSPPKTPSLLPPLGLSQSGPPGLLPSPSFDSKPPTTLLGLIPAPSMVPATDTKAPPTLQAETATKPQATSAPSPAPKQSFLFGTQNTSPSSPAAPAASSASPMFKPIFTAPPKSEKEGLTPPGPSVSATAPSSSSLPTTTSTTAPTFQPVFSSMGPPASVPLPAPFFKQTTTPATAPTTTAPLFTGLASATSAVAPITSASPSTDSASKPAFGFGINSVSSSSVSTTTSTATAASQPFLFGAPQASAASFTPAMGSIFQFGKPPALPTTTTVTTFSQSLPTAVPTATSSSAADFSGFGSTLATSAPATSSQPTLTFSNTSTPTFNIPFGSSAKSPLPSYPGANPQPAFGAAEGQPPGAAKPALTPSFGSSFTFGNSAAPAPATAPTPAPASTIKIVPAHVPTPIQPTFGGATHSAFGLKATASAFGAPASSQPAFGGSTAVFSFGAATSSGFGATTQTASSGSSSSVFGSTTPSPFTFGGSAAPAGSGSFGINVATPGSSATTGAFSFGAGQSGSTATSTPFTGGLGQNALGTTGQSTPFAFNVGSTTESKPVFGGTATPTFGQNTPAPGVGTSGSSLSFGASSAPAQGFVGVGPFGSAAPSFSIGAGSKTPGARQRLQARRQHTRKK
Sequence of UniProt P48736 (P48736 whole entry, looked up): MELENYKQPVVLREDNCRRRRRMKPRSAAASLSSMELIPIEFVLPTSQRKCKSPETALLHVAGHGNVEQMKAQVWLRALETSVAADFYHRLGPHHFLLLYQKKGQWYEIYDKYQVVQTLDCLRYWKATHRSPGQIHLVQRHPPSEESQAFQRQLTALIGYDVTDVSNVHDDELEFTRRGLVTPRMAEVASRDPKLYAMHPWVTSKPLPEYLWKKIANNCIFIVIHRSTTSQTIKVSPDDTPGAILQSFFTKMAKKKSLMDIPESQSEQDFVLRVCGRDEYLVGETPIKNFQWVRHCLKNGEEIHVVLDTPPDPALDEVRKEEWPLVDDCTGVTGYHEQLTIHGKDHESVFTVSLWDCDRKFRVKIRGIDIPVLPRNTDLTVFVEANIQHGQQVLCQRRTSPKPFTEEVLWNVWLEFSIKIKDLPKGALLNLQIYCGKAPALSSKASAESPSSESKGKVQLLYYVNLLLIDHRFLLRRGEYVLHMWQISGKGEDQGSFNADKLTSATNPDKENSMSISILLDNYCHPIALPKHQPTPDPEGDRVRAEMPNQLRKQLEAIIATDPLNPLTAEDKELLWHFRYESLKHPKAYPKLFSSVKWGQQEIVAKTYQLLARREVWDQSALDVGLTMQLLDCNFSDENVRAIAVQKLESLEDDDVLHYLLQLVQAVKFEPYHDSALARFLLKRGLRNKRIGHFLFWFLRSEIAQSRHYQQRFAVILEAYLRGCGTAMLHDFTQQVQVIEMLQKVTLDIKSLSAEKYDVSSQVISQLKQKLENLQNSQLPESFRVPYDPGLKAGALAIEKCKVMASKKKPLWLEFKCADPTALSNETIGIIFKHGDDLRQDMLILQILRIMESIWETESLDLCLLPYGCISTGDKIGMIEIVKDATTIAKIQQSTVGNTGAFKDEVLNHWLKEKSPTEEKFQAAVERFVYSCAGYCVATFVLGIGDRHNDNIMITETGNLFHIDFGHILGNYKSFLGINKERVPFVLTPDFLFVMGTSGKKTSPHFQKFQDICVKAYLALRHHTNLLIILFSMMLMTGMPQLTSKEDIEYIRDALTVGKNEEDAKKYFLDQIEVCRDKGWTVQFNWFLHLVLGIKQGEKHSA
Sequence of UniProt Q9Y570 (Q9Y570 whole entry, looked up): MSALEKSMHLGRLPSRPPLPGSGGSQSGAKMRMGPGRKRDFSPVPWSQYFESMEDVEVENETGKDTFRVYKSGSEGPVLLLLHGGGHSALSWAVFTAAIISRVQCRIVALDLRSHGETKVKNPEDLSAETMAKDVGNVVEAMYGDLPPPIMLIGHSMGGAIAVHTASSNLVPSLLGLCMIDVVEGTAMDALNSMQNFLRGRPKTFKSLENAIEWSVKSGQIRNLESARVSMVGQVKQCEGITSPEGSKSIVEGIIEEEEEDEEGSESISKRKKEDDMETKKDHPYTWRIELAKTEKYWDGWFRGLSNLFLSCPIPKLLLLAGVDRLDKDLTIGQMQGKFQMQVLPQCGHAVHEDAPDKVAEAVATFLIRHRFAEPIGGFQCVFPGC
Sequence of UniProt O14668 (O14668 whole entry, looked up): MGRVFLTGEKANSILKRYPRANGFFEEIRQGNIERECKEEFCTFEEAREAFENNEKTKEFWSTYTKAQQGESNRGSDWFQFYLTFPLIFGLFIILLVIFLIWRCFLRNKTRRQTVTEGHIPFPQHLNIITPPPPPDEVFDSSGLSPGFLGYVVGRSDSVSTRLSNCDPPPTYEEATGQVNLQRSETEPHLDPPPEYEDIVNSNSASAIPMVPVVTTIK
Sequence of UniProt P60673 (P60673 whole entry, looked up): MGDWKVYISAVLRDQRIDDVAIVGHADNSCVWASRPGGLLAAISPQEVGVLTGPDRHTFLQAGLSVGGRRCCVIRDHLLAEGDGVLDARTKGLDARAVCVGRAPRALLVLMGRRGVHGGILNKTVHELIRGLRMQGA
Sequence of UniProt Q16378 (Q16378 whole entry, looked up): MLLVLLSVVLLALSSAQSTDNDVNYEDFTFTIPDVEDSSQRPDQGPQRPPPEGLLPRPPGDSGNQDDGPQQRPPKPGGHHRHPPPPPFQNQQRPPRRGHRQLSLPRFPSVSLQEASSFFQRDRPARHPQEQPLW
Sequence of UniProt Q6EEV4 (Q6EEV4 whole entry, looked up): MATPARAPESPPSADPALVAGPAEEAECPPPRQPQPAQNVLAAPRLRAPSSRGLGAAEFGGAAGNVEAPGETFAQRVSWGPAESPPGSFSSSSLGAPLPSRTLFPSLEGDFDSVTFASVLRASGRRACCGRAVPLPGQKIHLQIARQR
Sequence of UniProt Q16816 (Q16816 whole entry, looked up): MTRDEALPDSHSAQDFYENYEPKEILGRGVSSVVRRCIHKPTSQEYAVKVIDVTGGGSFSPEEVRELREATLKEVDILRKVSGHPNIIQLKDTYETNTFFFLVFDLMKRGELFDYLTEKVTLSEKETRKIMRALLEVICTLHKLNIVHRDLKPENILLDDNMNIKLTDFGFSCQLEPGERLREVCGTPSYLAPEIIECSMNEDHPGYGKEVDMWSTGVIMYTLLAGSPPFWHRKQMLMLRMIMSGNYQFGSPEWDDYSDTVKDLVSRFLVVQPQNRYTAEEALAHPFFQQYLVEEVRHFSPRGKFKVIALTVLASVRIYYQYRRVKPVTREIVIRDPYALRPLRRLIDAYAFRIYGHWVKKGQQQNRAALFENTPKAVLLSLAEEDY
Sequence of UniProt P41247 (P41247 whole entry, looked up): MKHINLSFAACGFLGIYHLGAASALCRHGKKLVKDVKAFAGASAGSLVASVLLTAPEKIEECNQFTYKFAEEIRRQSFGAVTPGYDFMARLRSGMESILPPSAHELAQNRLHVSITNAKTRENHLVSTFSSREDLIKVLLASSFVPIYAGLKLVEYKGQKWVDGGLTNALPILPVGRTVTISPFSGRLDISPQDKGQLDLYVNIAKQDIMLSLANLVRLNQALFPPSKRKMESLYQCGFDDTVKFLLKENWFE

| Target | log2 fold change (erlotinib) | log2 fold change [1] | log2 fold change [2] | log2 fold change [3] | log2 fold change [4] | log2 fold change [5] | log2 fold change (IRAK-1-4 Inhibitor I) | log2 fold change (ibrutinib) | log2 fold change [6] | log2 fold change (ralimetinib) | log2 fold change [7] | log2 fold change [8] | log2 fold change [9] | log2 fold change [10] | log2 fold change [11] | log2 fold change [12] | log2 fold change [13] | log2 fold change [14] | log2 fold change [15] | log2 fold change [16] |
| --- | --- | --- | --- | --- | --- | --- | --- | --- | --- | --- | --- | --- | --- | --- | --- | --- | --- | --- | --- | --- |
| PPP1R11 (UniProt O60927) | -0.046 | 0.015 | 0.01 | 0.004 | 0 | -0.03 | 0.132 | -0.037 | 0.058 | 0.062 | -0.021 | -0.024 | 0.1 | 0.052 | 0.059 | -0.037 | -0.01 |  |  |  |
| PECR (UniProt Q9BY49) |  |  |  |  | -0.004 | 0.056 |  |  |  |  |  |  |  |  |  |  |  |  |  |  |
| POLR2F (UniProt U3KPV3) |  |  |  |  | -0.055 | 0.084 |  |  |  |  |  |  |  | 0.223 |  |  |  |  |  |  |
| PREP (UniProt H0Y5Y0) |  |  |  |  |  |  |  |  | -0.051 |  |  |  |  |  |  |  | 0.029 |  |  |  |
| PIK3CG (UniProt P48736) | 0.045 | -0.011 |  | -0.047 | 0 | 0.003 | -0.011 | -0.017 |  | 0.02 | -0.047 | -0.027 | -0.054 | -0.071 | -0.025 | 0.01 |  | 0 | 0.045 | -0.005 |
| PYGO2 (UniProt Q9BRQ0) | -0.047 | 0.045 | -0.039 | 0.115 | 0.012 | 0.049 | 0.051 | 0.064 |  | 0.151 | -0.122 | -0.001 | 0.005 | 0.044 | 0.011 | -0.061 |  |  |  |  |
| PRRG1 (UniProt O14668) |  |  |  | -0.006 |  |  | 0.06 |  |  | 0.081 | 0.072 |  |  |  |  | -0.033 |  |  |  |  |
| PIK3CD (UniProt O00329) | -0.014 | -0.095 | 0.091 | -0.031 |  |  | 0.109 | -0.14 | 0.222 | -0.017 | -0.123 | -0.12 | 0.021 | -0.032 | 0.04 | 0.098 | -0.056 | -0.162 | 0.034 | 0.098 |
| PEX2 (UniProt P28328) | 0.106 | 0.068 | -0.128 | 0.082 |  |  | -0.04 | 0.017 | -0.114 | 0.021 | -0.098 | 0.023 | 0.14 | -0.07 | -0.002 | 0.065 | 0.035 | -0.731 (active) | 0.048 | -0.119 |
| PRADC1 (UniProt Q9BSG0) | -0.016 | 0.027 | 0.018 | 0 |  |  | 0.017 | 0.026 | -0.395 | -0.023 | 0.041 | -0.125 | 0.026 | -0.009 | 0.072 | 0.008 | -0.023 |  |  |  |
| PPT2, A0A140T9Y1 |  |  |  |  |  |  |  |  |  |  |  |  | -0.142 |  |  |  |  |  |  |  |
| PRR4 (UniProt Q16378) | -0.097 | -0.193 |  | -0.11 | -0.127 | 1.09 | -0.048 |  | -0.009 | -0.188 | 0.305 | 1.86 | 1.73 |  |  | 0.1 | -0.23 | 1.59 | -0.167 | -0.484 |
| PCBP2 (UniProt F8W0G4) | -0.117 | -0.007 | 0.022 | 0.005 | -0.241 | 0.079 | 0.093 | -0.27 |  | -0.061 | -0.282 | -0.175 | -0.045 | -0.083 |  | 0.049 |  | -0.36 | -0.102 | -0.236 |
| PNPLA4 (UniProt P41247) |  |  |  | 0.051 | 0.086 | 0.09 | -0.001 |  |  | 0.14 | -0.099 |  |  | -0.116 | -0.052 | 0.046 |  | 0.064 | 0.1 | 0.1 |
| PHOSPHO2 (UniProt C9JD35) |  |  |  |  | 0.069 | -0.21 |  |  |  |  |  |  |  |  | 0.09 |  |  |  |  |  |
| PPP2CA (UniProt E7ESG8) |  |  |  |  |  |  |  |  |  |  |  |  | 0.239 |  |  |  |  |  |  |  |
| POLR2M (UniProt Q6EEV4) | 0.011 | -0.025 | -0.045 |  | 0.052 | -0.01 |  | 0.005 | -0.07 |  |  | -0.109 |  | 0.007 | 0.157 |  | 0.078 | 0.164 | -0.031 | -0.111 |
| PHGDH, A0A286YFE1 |  |  | -0.166 |  |  |  |  | 0.032 | 0.084 |  |  |  |  | -0.458 |  |  | 0.107 |  |  |  |
| POM121C (UniProt A8CG34) | 0.001 | 0.027 | 0.032 | -0.064 |  |  | -0.069 | -0.167 | 0.008 | -0.127 | 0.016 | 0.028 |  |  |  | -0.028 | 0.034 |  |  |  |
| PFN3 (UniProt P60673) |  |  |  |  | -0.041 | 0.155 |  |  | 0.042 |  |  |  | -0.02 |  | -0.03 |  | -0.02 | -0.231 | -0.078 | -0.162 |
| PICALM (UniProt H0YCY1) | -0.09 | 0.108 |  |  |  |  |  |  |  |  |  | -0.155 |  |  |  |  |  |  |  |  |
| PPME1 (UniProt Q9Y570) | 0.129 | 0.003 | -0.09 |  | -0.025 | -0.033 |  | -0.038 | -0.072 |  |  | -0.238 |  | -0.018 |  |  | -0.077 |  |  |  |
| PTMA isoform 2 (UniProt P06454) |  |  | 0.015 |  |  |  |  | -0.053 |  |  |  |  |  |  |  |  |  |  |  |  |
| PHKG1 isoform 2 (UniProt Q16816) | 0.003 | 0.187 |  | 0.029 | 0.157 | 0.014 | -0.102 |  | 0.595 | 0.02 | -0.016 | -0.003 | -0.117 | -0.196 | 0.017 | -0.02 | -0.086 | -0.127 | 0.061 | 0.399 |
| PDE4DIP (UniProt E9PS60) | 0.026 | -0.13 |  |  | 0.114 | 0.063 |  |  |  |  |  | 0.037 | -0.113 | 0.076 | 0.234 |  |  | -0.056 | 0.044 | 0.039 |
| PPIC (UniProt P45877) | 0.049 | 0.119 | 0.265 | -0.032 |  |  | 0.06 | 0.278 |  | -0.17 | 0.057 | -0.021 | -0.139 | 0.138 | 0.102 | 0.05 |  | -0.042 | 0.025 | 0.036 |
| PRG4 (UniProt Q92954) |  |  | -0.296 | -0.027 |  |  | 0.057 | 0.267 | -0.002 | 0.037 | -0.109 |  | -0.091 | -0.029 | -0.027 | 0.035 | 0.034 |  |  |  |
| NA (UniProt Q4G0T1) | -0.178 | 0.348 (active) |  | 0.017 |  |  | 0.002 |  |  | 0.016 | -0.096 | -0.119 |  | -0.061 | -0.158 | -0.151 |  |  |  |  |
